# Compound activity deposited in PubChem BioAssay by National Center for Advancing Translational Sciences (NCATS).
# GLP1R cytotox = cytotoxicity counter-screen for GLP-1 receptor inverse agonists. Potency, µM (titrated, usually from 38.3 µM), without a hit: top-dose activity change, negative = inhibition, most hits filed as inhibitors. HEK293 cAMP-luciferase reporter cells, luminescence, 24 h. 0.13% of 410,000 active;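 also: loss of luciferase light is scored as toxicity; % is scaled to controls: 0 for no effect and ±100 for the full control effect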
#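 MLSMR compounds, 24 hr on cells at 37 deg C/5% CO2; luminescence after luciferase reagent (12 min RT). Inhibition counted as the undesired cytotoxic outcome.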
# GLP-1R inv ag = GLP-1 receptor (human) inverse agonism; P43220; HEK293 GLP-1R CRE-luciferase, luminescence, 24 h; GLP-1R form is constitutively active; Potency, µM (highest dose often 38.3 µM), without a hit: top-dose activity change, negative = inhibition, most hits filed as inhibitors; 1.6% of 410,000 active; also: % is scaled to controls: 0 for no effect and ±100 for the full control effect; nearly all actives have a fitted effect of over 55% in size
# Target sequence (P43220 whole entry, looked up): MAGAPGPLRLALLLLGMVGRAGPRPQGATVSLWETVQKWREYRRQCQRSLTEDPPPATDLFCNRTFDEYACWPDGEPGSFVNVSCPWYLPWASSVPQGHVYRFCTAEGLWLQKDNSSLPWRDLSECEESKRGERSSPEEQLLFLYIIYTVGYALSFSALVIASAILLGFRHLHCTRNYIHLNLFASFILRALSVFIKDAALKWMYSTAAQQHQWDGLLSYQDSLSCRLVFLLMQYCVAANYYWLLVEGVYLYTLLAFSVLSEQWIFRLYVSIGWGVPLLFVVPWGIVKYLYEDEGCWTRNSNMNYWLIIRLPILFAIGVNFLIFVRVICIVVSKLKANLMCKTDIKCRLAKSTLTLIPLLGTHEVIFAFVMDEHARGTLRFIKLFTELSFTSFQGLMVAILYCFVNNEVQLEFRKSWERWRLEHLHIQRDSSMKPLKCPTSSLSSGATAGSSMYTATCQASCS
#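 Inverse agonism was detected as reduced cAMP-driven luciferase luminescence after 24 h compound treatment. The cells were HEK293 clones expressing constitutively active human GLP-1R with the reporter. Reporter-only and GPR119 cell lines served as counterscreen controls.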
# GLP-1R agonist = agonists of human GLP-1 receptor | Potency, µM (titrated, usually from 45.6 µM), without a hit: at the highest dose activation, most hits filed as activators | HEK293 GLP-1R CRE-luciferase, luminescence, 4-6 h; cells express a hypersensitive GLP-1R form | 0.007% of 380,000 active | P43220; also: % of control where 0% means no effect
# * = called active by the depositor; u = inconclusive; x = no result given; [ ] = another dose, or the depositor's remark. Only some compounds are listed: those with a hit (about 1.7% of all), similar ones and a draw of the others. Calls follow the shape of the dose curve; as a rule, active = well fitted curve in the direction sought with a large enough effect; inconclusive = small, poorly fitted or top-dose-only effect, or another doubt; inactive = no such curve, though single readings can be large; an effect the other way counts as inactive or inconclusive. Potency is read from the fitted curve at half-maximal effect.
SMILES,GLP1R cytotox,GLP-1R inv ag,GLP-1R agonist
CCCCCSc1cc(OC)c(CCNC)cc1OC,u,3.98µM*,-6.5%
Cc1ccc(S(=O)(=O)N2CCN(C(=O)COC(=O)Cc3ccccc3)CC2)c(C)c1,3.6%,0.7%,6.0%
CCCCCCCCCCCCCCCC[n+]1ccc(/C=N/O)cc1,u,8.91µM*,-18.6%
CC1=C(C)/C(=N\OS(=O)(=O)c2ccccc2)C=CC1=O,u,u,-11.3%
CCOP(=O)(OCC)c1nc(-c2ccc(Cl)cc2)oc1NCc1ccccc1,-13.7%,u,-5.9%
CCC(CC)c1nnc(NC(=O)CC(C)c2ccccc2)s1 (stereo not given),-9.7%,10µM*,-1.0%
COc1cc(OC)c(OC)cc1CN1CCN(C(=O)COc2ccc3ccccc3c2)CC1,3.7%,u,0.9%
COc1cccc(-c2ccc3c(N)c(C(=O)Nc4cc(C(F)(F)F)ccc4OC)sc3n2)c1,34.7%,37.5%,0.1%
ClCCN(CCCl)c1ccc(C2=NCCc3ccccc32)cc1,u,u,-3.1%
CCCCn1c(N)c(C(=O)OCC2CCCO2)c2nc3ccccc3nc21 (stereo not given),203.8%,-10.0%,4.1%
COc1cc(NC(=O)c2csc(N)n2)cc(C(=O)Nc2cccc(C(F)(F)F)c2)c1,u,3.98µM*,0.0%
CC(C)(C)OC(=O)[C@H](Cc1ccccc1)NC(=O)c1nc[nH]c1C(=O)NC1CCN(C(=O)OC(C)(C)C)CC1,u,10µM*,-3.8%
CN1C(=O)C(=Cc2ccccc2OCc2ccc(C(=O)O)cc2)C(=O)N(C)C1=O,-1.9%,26.4%,0.1%
Cc1[nH]c2ccc(OC(F)(F)F)cc2c1CCNCc1cccc([N+](=O)[O-])c1,u,u,10.3%
CC1(Cc2ccc(C(F)(F)F)nc2)C(=O)Nc2cc(-c3ccccc3Cl)ccc21 (stereo not given),2.7%,u,5.1%
CN1C(=O)C(=Cc2ccccc2OCc2ccccc2Cl)C(=O)N(C)C1=O,-21.6%,10µM*,10.3%
CC(C)(C)OC(=O)N1CCCC(C(=O)Nc2cccc(C(=O)NCCc3ccccc3)c2)C1 (stereo not given),-11.5%,u,10.3%
COc1ccc(C(=O)NC(=S)Nc2cccc(S(=O)(=O)N3CCOCC3)c2)cc1,u,u,11.1%
C/C(=N\NP(=S)(c1ccccc1)c1ccccc1)c1ccc(O)cc1O,12.7%,11.2µM*,16.1%
COc1ccc(CNC(=O)Nc2nc(C(N)Cc3ccc(C(F)(F)F)cc3)cs2)cc1 (stereo not given),u,u,-7.8%
CCCn1c(=N)n(CC(O)COc2cccc(C)c2)c2ccccc21 (stereo not given),u,-9.7%,-0.6%
CC(=O)Oc1ccc(-c2ccc(C(=O)Nc3cccc(S(=O)(=O)N4CCOCC4)c3)cc2)cc1,u,1.41µM*,0.0%
COc1ccc(-c2nn(-c3ccccc3)cc2C(=O)N2c3ccc(C)cc3C3CN(C)CCC32)cc1 (stereo not given),4.0%,14.1µM*,8.6%
C[C@@H](NC(=O)c1nc[nH]c1C(=O)NCc1ccc(CNC(=O)OC(C)(C)C)cc1)c1ccccc1,u,u,9.0%
COc1ccccc1CNc1nc(NCc2ccccc2OC)c2sccc2n1,u,11.2µM*,-2.8%
SMILES,GLP1R cytotox,GLP-1R inv ag,GLP-1R agonist
CCCCCc1cc(O)c2c(c1)OC(C)(C)c1ccc(C)cc1-2,x,x,-1.7%
COc1ccccc1N1CCN(Cc2ccccc2Cl)CC1,0.5%,0.0%,0.4%
C[C@H]1CN([C@@H](C)CO)C(=O)c2cccc(NC(=O)Nc3ccc(C(F)(F)F)cc3)c2O[C@@H]1CN(C)C(=O)Nc1ccc(F)cc1,u,11.2µM*,-9.5%
COOCC1(C(=O)OC)C[C@H](c2ccc(OC)cc2)N(Cc2ccccc2OC)[C@@H]1c1ccccc1C (stereo not given in full),-8.0%,u,x
Cc1ccc(NC(=O)CSc2nc3ccccc3c(=O)n2CCCN2CCCCC2)cc1Cl,u,u,8.4%
COC(=O)C1=C(c2ccc(F)cc2OCc2ccccc2)C[C@@H]2CC[C@H]1N2C(=O)NCc1cccc(C(F)(F)F)c1,1.1%,5.62µM*,8.1%
[O]=[Cr](=[O])([OH])[O][Cr](=[O])(=[O])[OH],x,x,0.9%
CC(C)Oc1ccc(CNC(=O)Oc2ccccc2)cc1,2.5%,u,-3.9%
COc1cc(OC)cc(C(=O)Nc2ccc(Br)cc2C(=O)c2ccccc2)c1,-1.0%,12.7%,-1.3%
COc1ccccc1CNc1nc(NCc2ccccc2SC)c2sccc2n1,-26.0%,u,-0.7%
Cc1ccc(S(=O)(=O)N(C)C[C@H]2Oc3c(NC(=O)Nc4cccc5ccccc45)cccc3C(=O)N([C@@H](C)CO)C[C@@H]2C)cc1,-36.5%,u,-4.3%
Fc1ccc(C2=CCN(C(c3ccc(Cl)cc3)c3nnnn3Cc3ccccc3)CC2)cc1 (stereo not given),1.0%,5.62µM*,7.7%
O=[N+]([O-])c1cccnc1N1CCC(c2cc(-c3cccc(C(F)(F)F)c3)n[nH]2)CC1,u,8.91µM*,-5.2%
CN1C(=O)C(=Cc2ccccc2OS(=O)(=O)c2ccccc2)C(=O)N(C)C1=O,-12.3%,-27.5%,-3.1%
C#CCn1cc(/C=N/Nc2nc3ccccc3[nH]2)c2ccccc21,u,u,20.3%
CCOP(=O)(CCP(=O)(OCC)OCC)OCC.C[CH2][Sn]([Cl])([Cl])[CH2]C,12.6µM*,u,-7.1%
Cc1ccccc1C1CC(=O)Nc2ccc3ccccc3c21 (stereo not given),-20.4%,u,-1.7%
O=C1CC(=O)N(c2cccc(C(F)(F)F)c2)C(=O)N1,18.0%,3.7%,-1.4%
COc1ccc2c(c1)C(c1ccc(N(CCCl)CCCl)cc1)=NCC2,-29.6%,10µM*,17.5%
COc1ccccc1/C=C/CN1CCC(n2nccc2NC(=O)CCc2ccccc2)CC1,u,u,-5.6%
CC(C)c1nnc(NC(=O)c2nc(S(=O)(=O)Cc3ccccc3)ncc2Cl)s1,u,u,-5.0%
CCOc1cccc(CNCCc2c(C)[nH]c3ccc(OC(F)(F)F)cc23)c1O,u,5.01µM*,-5.8%
C=CCn1c(O)c(C=Nc2ccc(Cc3ccncc3)cc2)c(=O)[nH]c1=S,-32.8%,u,-7.8%
Oc1ccccc1/C=N/NP(=S)(c1ccccc1)c1ccccc1,-4.7%,u,7.2%
C=C(C(=O)c1ccccc1)C(C)CC(=O)c1ccccc1 (stereo not given),u,8.91µM*,-12.1%
SMILES,GLP1R cytotox,GLP-1R inv ag,GLP-1R agonist
C[C@H](CO)N1C[C@H](C)[C@H](CN(C)C(=O)N[C@H](C)c2ccccc2)OCc2ccccc2-c2c(n(C)c3ccccc23)C1=O,0.9%,u,8.9%
COc1ccc2[nH]c(C)c(CCNCc3cccnc3)c2c1,6.8%,-0.7%,-4.8%
COc1cccc(CN2CCN(C(=O)COc3ccc4ccccc4c3)CC2)c1,-17.0%,11.2µM*,-2.1%
CC(C)(C)OC(=O)NCCCCCNC(=O)c1nc[nH]c1C(=O)NCc1ccc(CNC(=O)OC(C)(C)C)cc1,u,10µM*,-8.2%
CCCCCCC[n+]1ccc(-c2cc[n+](CCCCCCC)cc2)cc1,-10.2%,-26.5%,0.6%
COc1ccc(C(C)=O)cc1CSc1nc(NCc2ccccc2)c2ccccc2n1,u,-17.3%,x
